Source: PubChem BioAssay

Tests used:
[1] = tested on: Botulinum neurotoxin type F light chain protease (Clostridium botulinum); assay: Clostridium botulinum type F light chain protease inhibitors, microsphere substrate cleavage, validation (AID 588459); conditions: multiplex microsphere protease substrate cleavage assay, flow cytometry; at 10 µM; hits give high values
[2] = molecular target: Botulinum neurotoxin type A (Clostridium botulinum) (UniProt P0DPI0); assay: BoNT/A light chain protease inhibitors, biochemical, multiplex microsphere flow cytometry, validation set (AID 588460); conditions: at 10 µM, hits give high values
[3] = molecular target: Lethal factor (Bacillus anthracis) (UniProt P15917); assay: Bacillus anthracis lethal factor inhibition, microsphere flow cytometry protease assay, validation at 10 µM (AID 588461); conditions: multiplex microsphere protease cleavage assay, hits give high values

Measured: inhibition

Lethal factor (Bacillus anthracis), sequence (P15917 whole entry, looked up): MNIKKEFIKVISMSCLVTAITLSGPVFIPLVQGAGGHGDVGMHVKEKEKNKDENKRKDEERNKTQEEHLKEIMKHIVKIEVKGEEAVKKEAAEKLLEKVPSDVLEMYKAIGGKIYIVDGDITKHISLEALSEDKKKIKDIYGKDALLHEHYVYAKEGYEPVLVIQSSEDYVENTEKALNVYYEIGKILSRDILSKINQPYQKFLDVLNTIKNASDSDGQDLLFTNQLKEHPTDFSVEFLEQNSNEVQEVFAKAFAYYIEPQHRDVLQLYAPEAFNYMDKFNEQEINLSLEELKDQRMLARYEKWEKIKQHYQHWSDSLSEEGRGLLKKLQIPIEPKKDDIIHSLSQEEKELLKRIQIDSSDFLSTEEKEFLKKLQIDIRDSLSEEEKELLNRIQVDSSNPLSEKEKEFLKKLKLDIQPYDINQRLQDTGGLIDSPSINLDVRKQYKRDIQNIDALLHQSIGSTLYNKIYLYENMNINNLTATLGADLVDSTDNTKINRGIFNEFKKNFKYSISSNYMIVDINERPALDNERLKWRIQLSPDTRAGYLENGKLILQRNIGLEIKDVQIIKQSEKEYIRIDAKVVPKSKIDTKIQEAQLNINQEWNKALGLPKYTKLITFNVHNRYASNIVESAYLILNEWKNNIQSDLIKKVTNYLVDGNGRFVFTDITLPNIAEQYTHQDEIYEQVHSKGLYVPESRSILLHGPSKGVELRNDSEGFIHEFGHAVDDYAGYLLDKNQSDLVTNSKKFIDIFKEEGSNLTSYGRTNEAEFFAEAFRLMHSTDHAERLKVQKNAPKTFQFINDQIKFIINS
Botulinum neurotoxin type A (Clostridium botulinum), sequence (P0DPI0 whole entry, looked up): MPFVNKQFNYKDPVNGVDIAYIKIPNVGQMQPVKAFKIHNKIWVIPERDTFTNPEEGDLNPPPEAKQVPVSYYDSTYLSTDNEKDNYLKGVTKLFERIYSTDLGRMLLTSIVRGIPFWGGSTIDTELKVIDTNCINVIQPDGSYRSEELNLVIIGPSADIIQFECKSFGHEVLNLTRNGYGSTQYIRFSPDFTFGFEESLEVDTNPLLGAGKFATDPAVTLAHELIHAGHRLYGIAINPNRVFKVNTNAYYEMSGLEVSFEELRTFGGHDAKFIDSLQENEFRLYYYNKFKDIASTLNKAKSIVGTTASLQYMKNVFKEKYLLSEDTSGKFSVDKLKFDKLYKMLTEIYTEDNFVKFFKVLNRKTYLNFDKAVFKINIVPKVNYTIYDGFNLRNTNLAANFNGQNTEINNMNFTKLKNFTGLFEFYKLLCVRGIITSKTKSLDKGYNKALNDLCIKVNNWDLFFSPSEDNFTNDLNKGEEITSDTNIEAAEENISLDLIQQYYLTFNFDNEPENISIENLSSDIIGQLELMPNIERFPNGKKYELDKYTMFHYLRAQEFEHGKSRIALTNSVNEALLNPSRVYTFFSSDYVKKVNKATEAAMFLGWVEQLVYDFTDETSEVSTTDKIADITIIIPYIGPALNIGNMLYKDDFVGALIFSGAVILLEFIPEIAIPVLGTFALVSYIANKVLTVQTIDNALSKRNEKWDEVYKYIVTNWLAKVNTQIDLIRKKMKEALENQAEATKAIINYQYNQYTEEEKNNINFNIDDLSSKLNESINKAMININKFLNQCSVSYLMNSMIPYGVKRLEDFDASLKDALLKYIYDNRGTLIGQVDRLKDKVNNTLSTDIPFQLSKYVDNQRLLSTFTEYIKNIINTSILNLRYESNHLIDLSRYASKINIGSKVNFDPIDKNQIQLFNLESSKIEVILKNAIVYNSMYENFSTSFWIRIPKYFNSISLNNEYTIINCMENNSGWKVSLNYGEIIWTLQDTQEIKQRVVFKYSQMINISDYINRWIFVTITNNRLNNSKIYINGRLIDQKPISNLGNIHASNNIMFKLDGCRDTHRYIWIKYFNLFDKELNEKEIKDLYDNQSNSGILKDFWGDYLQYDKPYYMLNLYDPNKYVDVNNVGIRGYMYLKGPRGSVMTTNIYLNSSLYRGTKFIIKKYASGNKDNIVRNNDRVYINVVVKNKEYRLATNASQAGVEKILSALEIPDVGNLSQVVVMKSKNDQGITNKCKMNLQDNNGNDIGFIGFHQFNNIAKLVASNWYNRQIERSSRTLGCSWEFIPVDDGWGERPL

C[C@@H]1C[C@H]2[C@@H]3CCC4=CC(=O)C=C[C@]4(C)[C@@]3(F)[C@@H](O)C[C@]2(C)[C@@]1(O)C(=O)COP(=O)(O)O
inactive: [1] 2.6% | [2] 0.2% | [3] 0.9%

O=C(CCc1ccccc1)Nc1ccccc1C(F)(F)F
inactive: [1] 0.7% | [2] -0.1% | [3] 0.5%

CC(=O)N1N=C(c2cccs2)CC1c1ccc(C)o1 (configuration not stated)
inactive: [1] -1.2% | [2] -0.8% | [3] 1.7%

CC(C)C12CN3CC(C(C)C)(CN(C1)C31C(=O)Nc3ccccc31)C2=O (configuration not stated)
inactive: [1] 0.1% | [2] 0.7% | [3] 9%

Cn1c(Oc2ccc3c(c2)OCO3)nc2c1c(=O)n(Cc1ccccc1)c(=O)n2C
inactive: [1] 1.4% | [2] -0.3% | [3] -0.5%

CC(=O)Nc1cc(O)cc(O)c1
inactive: [1] 6.1% | [2] 0.1% | [3] -1.2%

CN(C)[C@@H]1C(=O)C(C(=O)NCN2CCCC2)=C(O)[C@@]2(O)C(=O)C3=C(O)c4c(O)cccc4[C@@](C)(O)C3CC12 (some centres not stated)
inactive: [1] -4.8% | [2] -5.7% | [3] -8.3%

CC(=O)OCC(=O)[C@@]1(OC(C)=O)[C@@H](C)C[C@H]2[C@@H]3C[C@H](F)C4=CC(=O)C=C[C@]4(C)[C@@]3(F)[C@@H](O)C[C@@]21C
inactive: [1] 1.6% | [2] 0.4% | [3] -0.9%

O=C(NNC(=O)c1cccs1)c1ccco1
inactive: [1] 1.9% | [2] -2.8% | [3] 0.2%
